High-throughput results from PubChem.
A selection: hits, their analogues and other compounds. The true share with any hit is near 1.7%.
rTrxR1 inhibitor: qHTS Assay for Inhibitors of Mammalian Selenoprotein Thioredoxin Reductase 1 (TrxR1): qHTS; Thioredoxin reductase 1, cytoplasmic (Rattus norvegicus), O89049; recombinant rTrxR1, NADPH fluorescence consumption, selenite substrate; Potency, µM (titrated, usually from 114 µM), for the others: at the highest dose activity change, negative = inhibition, hits mostly inhibitors; hit rate 1% among 390,000; AID 588453, 2011; note: % is set by controls: 0 for no effect and ±100 for the full control effect; nearly all actives have a fitted effect of over 65% in size
Target sequence (O89049 whole entry, looked up): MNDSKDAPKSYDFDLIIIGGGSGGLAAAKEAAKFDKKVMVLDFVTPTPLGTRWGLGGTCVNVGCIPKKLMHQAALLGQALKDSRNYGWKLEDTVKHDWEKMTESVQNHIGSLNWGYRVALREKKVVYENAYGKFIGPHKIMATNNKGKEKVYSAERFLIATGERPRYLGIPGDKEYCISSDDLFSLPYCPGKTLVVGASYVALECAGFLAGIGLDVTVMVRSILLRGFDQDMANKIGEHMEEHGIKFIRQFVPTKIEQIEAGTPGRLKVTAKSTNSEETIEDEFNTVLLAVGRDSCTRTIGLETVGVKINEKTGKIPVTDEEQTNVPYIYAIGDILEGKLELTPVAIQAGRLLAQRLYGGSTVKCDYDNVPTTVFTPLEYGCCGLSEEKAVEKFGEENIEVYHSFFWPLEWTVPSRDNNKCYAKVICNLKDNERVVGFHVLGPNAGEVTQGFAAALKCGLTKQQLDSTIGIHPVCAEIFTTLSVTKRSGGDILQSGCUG
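Rat TrxR1 (90 nM in the dispensed reagent) was pre-reduced with 400 uM NADPH for 5 min at room temperature, then incubated with compound for 15 min. After 400 uM selenite was added, NADPH fluorescence (Ex 340/Em 450 nm) was followed for 8 min.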
Glioma ERSR ind: qHTS for Inducers of the Endoplasmic Reticulum Stress Response (ERSR) in Human Glioma: qHTS | U87-MG GRP78 promoter luciferase reporter, 16 h | Potency, µM, for the others: at the top dose activation, actives largely listed as activators | hit rate 0.02% among 420,000; note: series mostly up to about 76 µM; % of control where 0% means no effect; nearly all actives have a fitted effect of over 35% in size
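Stably transfected U87-MG glioma cells carrying a GRP78-based luciferase sensor; 16 h compound incubation. Luminescence end-point read 10 min after Bright-Glo addition at room temperature.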
ALOX12 inh: Primary qHTS assay for inhibitors of human arachidonate 12S-lipoxygenase (ALOX12): Round 2; hit rate 1.1% among 580,000; purified 12hLO, xylenol orange hydroperoxide absorbance; Potency, µM (series often up to 108 µM), inactives show at the top dose activity change, negative = inhibition, usual class: inhibitors; note: % is set by controls: 0 for no effect and ±100 for the full control effect
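Hydroperoxide product was detected by ferrous iron/xylenol orange as the 573 to 405 nm absorbance ratio. Arachidonic acid at 40 uM (final) was turned over for 30 min at room temperature by 150 nM human 12hLO, pH 7.0 Hepes buffer, after 15 min compound preincubation.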
IDH1 R132H inh: qHTS for Inhibitors of mutant isocitrate dehydrogenase 1 (IDH1): qHTS; Isocitrate dehydrogenase [NADP] cytoplasmic (Homo sapiens), O75874; IDH1-R132H enzyme, NADPH consumption, diaphorase/resazurin fluorescence; Potency, µM (series often up to 76.6 µM), for inactives: at the top dose activity change, negative = inhibition, actives largely listed as inhibitors; hit rate 0.093% among 390,000; AID 602179, 2012; note: % is set by controls: 0 for no effect and ±100 for the full control effect; nearly all actives have a fitted effect of over 65% in size
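IDH1-R132H (0.5 ug/mL) preincubated 30 min with compound, then NADPH (0.016 mM) and alpha-KG (2 mM) added; 80 min at RT, pH 7.5. Remaining NADPH coupled via diaphorase/resazurin to fluorescence (540/590 nm); concentration-response curves normalized to no-enzyme control.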
Apoferritin bind: qHTS Assay for Identification of Novel General Anesthetics; Ferritin light chain (Equus caballus), P02791; apoferritin/1-aminoanthracene competitive binding, fluorescence; Potency, µM (series often up to 77.5 µM), for inactives: top-dose activity change, negative = displacement, most hits filed as inhibitors; hit rate 0.074% among 350,000; note: % is set by controls: 0 for no effect and ±100 for the full control effect; nearly all actives have a fitted effect of over 20% in size
Target sequence (P02791 2-175 limits assumed): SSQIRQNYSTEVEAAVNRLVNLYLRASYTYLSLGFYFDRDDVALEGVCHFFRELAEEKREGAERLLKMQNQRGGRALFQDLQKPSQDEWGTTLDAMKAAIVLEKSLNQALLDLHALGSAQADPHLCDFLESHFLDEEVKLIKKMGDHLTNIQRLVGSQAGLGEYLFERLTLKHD
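Apoferritin-based anesthetic binding model; compound displacement of fluorescent 1-AMA measured as endpoint fluorescence after 10 minutes at room temperature, scaled to free-ligand and complex controls.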
TrxR1 substrate: qHTS Assay for Substrates of Mammalian Selenoprotein Thioredoxin Reductase 1 (TrxR1): qHTS; Thioredoxin reductase 1, cytoplasmic (Rattus norvegicus), O89049; purified TrxR1 substrate turnover, NADPH consumption readout; Potency, µM (series often up to 114 µM), for inactives: at the highest dose activity change, negative = substrate turnover; hit rate 0.01% among 390,000; AID 588456, 2011; note: % is set by controls: 0 for no effect and ±100 for the full control effect; nearly all actives have a fitted effect of over 50% in size
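Rat TrxR1, dispensed at 90 nM, was prereduced with 400 uM NADPH (final) for 5 min at ~22 deg C, then incubated with compound 15 min before 400 uM selenite. A first-read NADPH fluorescence drop versus no-compound background flagged substrates.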
Active calls of the source: *; ? = inconclusive; nt = not tested or not shown; [ ] = another dose, or the depositor's remark. Calls come from the whole dose curve; as a rule, active = well fitted curve in the direction sought with a large enough effect; inconclusive = small, poorly fitted or top-dose-only effect, or another doubt; inactive = no such curve, though single readings can be large; an effect the other way counts as inactive or inconclusive. Potency is the fitted concentration of half-maximal effect.

SMILES | rTrxR1 inhibitor | Glioma ERSR ind | ALOX12 inh | IDH1 R132H inh | Apoferritin bind | TrxR1 substrate
O=C1C(=Cc2ccco2)CCCC1=Cc1ccco1 | 45µM* | 5% | 25µM* | -6% | nt | ?
COc1cccc(CC(=O)N2CCCCCNC(=O)[C@@H]3CCCC[C@@H]32)c1 | nt | nt | 25% | nt | nt | nt
C/C(=C\C(=O)c1ccc(C)o1)Nc1ccc(C(=O)O)cc1C | -20% | -4% | 25µM* | -1% | 6% | 3%
Cc1ccc(/C=C/C(=O)Nc2ncc(C)s2)o1 | 40µM* | 6% | -10% | 1% | -12% | 5%
CCCCNC(=O)CS(=O)Cc1nc(-c2cccc(Cl)c2)oc1C (centres undefined) | 14µM* | -7% | 9% | -6% | -21% | 8%[57.1 µM]
COc1cccc(CN2CCc3c(cc(C(=O)Nc4cc(C)ccc4C)n3C)C2)c1 | nt | nt | 56% | nt | nt | nt
COC(=O)c1ccc(C2Nc3ccc(/C(C)=N/NC(=O)C(OC)c4ccccc4)cc3C3C=CCC32)cc1 (centres undefined) | 22µM* | -5% | ? | 1% | ? | 0%
CC(=O)NC(CCc1ccc(Cl)c(Cl)c1)c1cccc(O)c(=O)c1 (centres undefined) | nt | -6% | 40µM* | 7% | nt | nt
COc1ccc(C(=O)N2CCC[C@@]3(CCN(Cc4ccc(C#N)cc4)C3)C2)cc1 | nt | -2% | 8%[57.4 µM] | nt | nt | nt
O=C(NC1CC1)c1cc(-c2ccco2)nc2ccccc12 | -4% | -3% | ? | 5% | -4% | 353%
Cc1ccc(C)c(NC(=S)N/N=C2/CCCCc3ccccc32)c1 | 5%[57.1 µM] | -5% | 50µM* | -1% | -4% | -15%
O=C(c1cc2ccccc2[nH]1)N1CCC(N2CC(OCC3CC3)C23CCOCC3)CC1 (centres undefined) | nt | nt | 53% | nt | nt | nt
COc1ccc(NC(C)=O)c([N+](=O)[O-])c1[N+](=O)[O-] | 5µM* | 2% | ? | 7% | nt | 5%
C=CCOc1ccc(/C=C2/C(=O)ON=C2C)cc1OC | -21% | -2% | 18µM* | 0% | -8% | 0%
CCC(=O)OCC(=O)N=c1sccn1Cc1ccccc1Cl | -12% | -2% | 8% | 3% | -9% | -8%
O=C1NC(=S)S/C1=C/c1ccc(N2CCOCC2)o1 | 13µM* | -1% | nt | ? | -1% | -15%
CCCCN(C(=O)NC(=O)C1=C(N2CCOCC2)/C(=C/c2ccccc2)CC1)S(C)(=O)=O | 14µM* | 3% | -26% | -2% | 348% | 112%
Cn1cnc(S(=O)(=O)N2CCCCC2c2nc(-c3cnccn3)n[nH]2)c1 (centres undefined) | nt | nt | 3% | nt | nt | nt
O=C(c1ccccc1)N1CCC(c2nn(-c3ccc(Cl)cc3)c(=O)[nH]2)CC1 | nt | nt | 35µM* | nt | nt | nt
COc1ccc(-n2cnc(=S)[nH]c2=S)cc1 | -22% | 3% | 22µM* | 2% | nt | -1%
CC(=O)Nc1ccc(CN2CCC3(Cc4ccccc4CNC3=O)C2)cc1 (centres undefined) | nt | nt | 7%[6.33 µM] | nt | nt | nt
O=C(/C=C/c1ccco1)Nc1ccc(N2CCCC2)cc1 | 32µM* | 4% | ? | 13% | 0% | -3%
CC(=O)C1=C(O)C=C2Oc3c(C(C)=O)c(O)c(C)c(O)c3[C@]2(C)C1=O | nt | 0% | nt | nt | nt | nt
CC1CCC/C(=C\c2ccc(O)cc2)C1=O (centres undefined) | -13% | 4% | ? | 0% | nt | -9%
CN(C)c1ccc(-c2sc(Nc3ccccc3)n[n+]2-c2ccc(F)cc2)cc1 | 13% | -2% | 45µM* | -2% | -1% | -4%
SMILES | rTrxR1 inhibitor | Glioma ERSR ind | ALOX12 inh | IDH1 R132H inh | Apoferritin bind | TrxR1 substrate
Cc1ccc(-c2nc(C#N)c(NCC(c3cccs3)N3CCOCC3)o2)cc1 (centres undefined) | nt | nt | 1% | nt | nt | nt
CN(C)c1ccc(C(=O)N/N=C/c2ccc(Br)s2)cc1 | nt | nt | 20µM* | nt | nt | nt
CC(C)(C)c1ccc(C(=O)NNC(=S)NCC2CCCO2)cc1 (centres undefined) | 3% | -3% | 38% | 0% | 5% | 3%
Cc1[nH]c2ccccc2c1C(=O)CSc1ccc2c(c1)OCCCO2 | nt | nt | 25µM* | nt | nt | nt
CCOC(=O)/C=C/C(=O)OCC(=O)Nc1c(Cl)cccc1Cl | 50µM* | 0% | -8% | 3% | -16% | 2%
CN1[C@@H](CCC(=O)N2CCOCC2)CNC(=O)[C@@H]2[C@H]1CCN2CC(C)(C)C | nt | nt | 2%[176 µM] | nt | nt | nt
O=C(Nc1ccc(N2CCN(CCOc3ccc(Cl)cc3)CC2)c(C(=O)O)c1)c1ccc(F)cc1 | 8%[57.1 µM] | nt | 45µM* | nt | 31% | 2%[57.1 µM]
O=C(NCc1cccc(Cl)c1)c1ccc(-n2cncn2)c2ccoc12 | nt | 1% | -15% | nt | nt | nt
Cc1ccc(NC(=O)CSc2nc(O)cc(=O)n2-c2ccc(C)cc2)cc1 | 24% | -1% | 2.2µM* | -4% | -8% | -3%
CC(C)(C)CN1C[C@@H](C(=O)O)C[C@H](C(=O)NCc2cccnc2)C1 | nt | nt | -12% | nt | nt | nt
CCOc1cc(NC(=S)NCC2CCCO2)c(OCC)cc1NC(=O)c1ccccc1C (centres undefined) | ? | 2% | -32% | 4% | -24% | -1%
CCNc1ccccc(C(=O)/C=C/c2ccc3c(c2)OCO3)c1=O | ? | ? | ? | 4% | -1% | 0%
CC(=O)N1CCC(N[C@@H]2C[C@H](COc3cccc(C)n3)[C@@H](O)[C@H]2O)CC1 | nt | nt | 16µM* | nt | nt | nt
COc1cccc(C2C(C(=O)c3cccs3)=C(O)C(=O)N2c2cc(C)on2)c1 (centres undefined) | -17% | 8% | ? | 14% | -19% | -7%
CCOC(=O)N1CC=C2C(C#N)=C(N)C(C#N)(C#N)[C@H](c3ccsc3)[C@H]2C1 | ? | -4% | -12% | 41µM* | -6% | 10%
COc1cc(OC)c(CC2C(=O)Nc3cc(Cl)ccc32)c(OC)c1 (centres undefined) | nt | nt | 18µM* | nt | nt | nt
CCCCn1c(=S)[nH]c2c(=O)n(C)c(=O)n(C)c21 | nt | -5% | 45µM* | -8% | nt | nt
COc1cccc(C(=O)c2ccncc2C(=O)O)c1OC | nt | -2% | 0% | 0% | nt | nt
COc1ccc(C(=O)Nc2ccc(N3CCN(c4ccccc4)CC3)c(C(=O)O)c2)cc1 | 16%[57.1 µM] | 1% | -25% | 16% | -8% | 5%[57.1 µM]
